Experimental data from PubChem BioAssay.
For part of these data: Results with a measured potency or affinity are listed apart. Calls of active or inactive are those of the source.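 Rule for the calls, unless noted: active = calcium signal ratio cut to more than 3 SD under the fully stimulated control mean yet still positive, in both repeats and the primary screen; inactive = the rest.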

How the values were obtained:
[1] = tested on: TRPC4 beta (transient receptor potential cation channel C4), mouse; test: TRPC4 cation channel opening, retest – cell-based, Fluo4 calcium, HEK293 TRPC4beta/mu-opioid, duplicates, 10 µM, confirmation (AID 2426;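 active = fluorescence ratio normalized to control raised more than 50% in primary screen plus both repeat runs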); conditions: Fluo4 calcium fluorescence, at 10 µM; hits give high values
[2] = tested on: transient receptor potential cation channel C4 beta (TRPC4), mouse; test: TRPC4 cation channel opening, second retest – cell-based, second round, Fluo4, HEK293 TRPC4beta/mu-opioid, 1 µM, confirmation (AID 2461;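 active = primary screen active and over 50% activation in each of two duplicate runs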); conditions: Fluo4 calcium fluorescence, at 1 µM; hits give high values
[3] = tested on: TRPC4 (transient receptor potential cation channel C4 beta), mouse; test: potentiation of DAMGO EC20 TRPC4 response – cell-based, second round, Fluo-4, HEK293 TRPC4beta/mu-opioid, 1 µM, confirmation (AID 2554;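 active = primary screen hit whose fluorescence ratio, in both repeats, exceeds the weak agonist control mean by 3 SD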); conditions: DAMGO EC20, Fluo-4 calcium flux, at 1 µM; hits give high values
[4] = tested on: TRPC4 beta (transient receptor potential cation channel C4), mouse; test: potentiation of DAMGO EC20 TRPC4 response – cell-based, Fluo-4, HEK293 TRPC4beta/mu-opioid, confirmation (AID 2555;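 active = primary screen hit whose calcium fluorescence ratio, in both repeats, exceeds the weak agonist control mean by 3 SD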); conditions: DAMGO EC20, Fluo-4 calcium flux, at 10 µM; hits give high values
[5] = target: Short transient receptor potential channel 4 (Mus musculus) (UniProt Q9QUQ5); test: blockers of DAMGO-evoked TRPC4 calcium flux – cell-based, Fluo4, HEK293 TRPC4beta/mu-opioid, confirmation (AID 2636;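 active = calcium signal cut by more than 3 SD below the full-agonist control yet still positive, in both repeats and the earlier primary screen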); conditions: at 10 µM; hits give high values
[6] = target: Short transient receptor potential channel 4 (Mus musculus) (UniProt Q9QUQ5); test: blockers of DAMGO-evoked TRPC4 calcium flux – cell-based, second round, Fluo4, HEK293 TRPC4beta/mu-opioid, 1 µM, confirmation (AID 2637); conditions: at 1 µM; hits give high values
[7] = target: Short transient receptor potential channel 4 (Mus musculus) (UniProt Q9QUQ5); test: calcium entry via TRPC4 opening agents – cell-based, HEK293 TRPC4/mu-opioid, Fluo-4 calcium, dose response (AID 434937;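 active = primary screen activator hit with a dose response curve and TRPC4 channel activation at any tested dose; inactive = no activation, no dose response, or not a primary hit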)
[8] = target: Short transient receptor potential channel 4 (Mus musculus) (UniProt Q9QUQ5); test: potentiation of DAMGO-evoked TRPC4 calcium signal – cell-based, HEK293 TRPC4/mu-opioid, Fluo-4 calcium, EC20 DAMGO, dose response (AID 434941;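 active = earlier screen potentiator hit that boosts the TRPC4 ion channel at some dose, with a dose response; inactive = no potentiation, no dose response, or not a prior hit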;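 note: calcium entry triggered by an EC20 dose of DAMGO at the co-expressed mu-opioid receptor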)
[9] = target: Short transient receptor potential channel 4 (Mus musculus) (UniProt Q9QUQ5); test: block of DAMGO-driven TRPC4 calcium entry – cell-based, HEK293 TRPC4/mu-opioid, Fluo-4 calcium, dose response (AID 434942;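 active = primary screen inhibitor hit that blocks the TRPC4 channel at some tested dose, yielding a dose curve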)
[10] = target: Short transient receptor potential channel 6 (Mus musculus) (UniProt Q61143); test: TRPC6 blockade by TRPC4 inhibitor hits – cell-based, HEK293, membrane potential dye, duplicate, selectivity assay for TRPC4 inhibitor project, confirmation (AID 434948;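 active = active in primary screen and both duplicates, each dropping signal beyond three positive-control SD with fluorescence still positive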); conditions: HEK293 TRPC6, membrane potential dye fluorescence, at 10 µM, stimulated with maximal-effect acetylcholine; hits give high values
[11] = target: Short transient receptor potential channel 6 (Mus musculus) (UniProt Q61143); test: TRPC6 opening by TRPC4 activator hits – cell-based, HEK293, membrane potential dye, duplicate, selectivity assay for TRPC4 activator project, confirmation (AID 434950;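 active = membrane potential signal rise above negative control mean plus 3 SD in both duplicates, also active in the earlier TRPC4 screen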); conditions: HEK293 TRPC6, membrane potential fluorescence, at 10 µM; activation: hits give high values; outcome: activation
[12] = target: Short transient receptor potential channel 6 (Mus musculus) (UniProt Q61143); test: positive modulators of mouse TRPC6 channel – HEK293 cells, membrane potential dye, duplicate, selectivity assay for TRPC4 potentiator project, confirmation (AID 434952;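 active = compound raising the membrane signal above positive-control mean plus 3 SD in both repeats, and a primary screen hit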); conditions: HEK293 TRPC6, membrane potential dye fluorescence, at 10 µM, maximal acetylcholine added after compound; hits give high values
[13] = target: Short transient receptor potential channel 4 (Mus musculus) (UniProt Q9QUQ5); test: calcium flux activators in TRPC4/5HT1a cells, counter-screen for TRPC4 activator project, cell-based, second counter screen, HEK293 TRPC4/5HT1a, Fluo-4 (AID 434977;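 active = calcium signal rise above buffer-control mean plus 5 SD in both duplicates, and also a hit in the primary screen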); conditions: Fluo-4 calcium flux, at 10 µM; hits give high values
[14] = serotonin-gated TRPC4 signal block – cell-based, second counter screen, HEK293 TRPC4/5HT1a, Fluo-4, counter-screen for TRPC4 inhibitor project, confirmation (AID 434978;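 active = primary screen active whose calcium signal fell more than 3 SD beyond the full-serotonin control mean in both duplicate plates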;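 for outcome: serotonin given first at submaximal then at maximal dose after compound preincubation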); conditions: Fluo-4 calcium flux, at 10 µM, serotonin added to trigger calcium flux; hits give high values
[15] = tested on: TRPC4 (mouse), co-expressed with 5HT1a in HEK293; test: enhancement of serotonin-evoked TRPC4 response – cell-based, second counter screen, HEK293 TRPC4/5HT1a, Fluo-4, counter-screen for TRPC4 potentiator project, confirmation (AID 434979;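 active = signal rise over 3 SD above mean of control wells given weak agonist, in both repeats and first screen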); conditions: Fluo-4 calcium flux, at 10 µM, serotonin added at its EC20 dose; hits give high values
[16] = nonspecific calcium rise without TRPC4 – cell-based, HEK293 mu-opioid receptor line, counter-screen for TRPC4 activator project, confirmation (AID 449723;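 active = hit in primary screen, with calcium signal over 5 SD above buffer well mean in both duplicates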;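 note: counter screen cells carry the mu-opioid receptor alone and lack TRPC4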); conditions: HEK293 mu-opioid cells, Fluo-4 calcium fluorescence, at 10 µM; hits give high values
[17] = nonspecific potentiation of DAMGO calcium response – cell-based, HEK293 mu-opioid receptor line, counter-screen for TRPC4 allosteric potentiator project, confirmation (AID 449724;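 active = calcium signal rise more than 3 SD above the low-dose agonist control mean, in both duplicate plates and the primary screen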); conditions: HEK293 mu-opioid receptor cells, Fluo-4 calcium flux, at 10 µM, compound added before EC20 DAMGO stimulus; hits give high values

Chain of Short transient receptor potential channel 6 (Mus musculus) (Q61143 whole entry, looked up): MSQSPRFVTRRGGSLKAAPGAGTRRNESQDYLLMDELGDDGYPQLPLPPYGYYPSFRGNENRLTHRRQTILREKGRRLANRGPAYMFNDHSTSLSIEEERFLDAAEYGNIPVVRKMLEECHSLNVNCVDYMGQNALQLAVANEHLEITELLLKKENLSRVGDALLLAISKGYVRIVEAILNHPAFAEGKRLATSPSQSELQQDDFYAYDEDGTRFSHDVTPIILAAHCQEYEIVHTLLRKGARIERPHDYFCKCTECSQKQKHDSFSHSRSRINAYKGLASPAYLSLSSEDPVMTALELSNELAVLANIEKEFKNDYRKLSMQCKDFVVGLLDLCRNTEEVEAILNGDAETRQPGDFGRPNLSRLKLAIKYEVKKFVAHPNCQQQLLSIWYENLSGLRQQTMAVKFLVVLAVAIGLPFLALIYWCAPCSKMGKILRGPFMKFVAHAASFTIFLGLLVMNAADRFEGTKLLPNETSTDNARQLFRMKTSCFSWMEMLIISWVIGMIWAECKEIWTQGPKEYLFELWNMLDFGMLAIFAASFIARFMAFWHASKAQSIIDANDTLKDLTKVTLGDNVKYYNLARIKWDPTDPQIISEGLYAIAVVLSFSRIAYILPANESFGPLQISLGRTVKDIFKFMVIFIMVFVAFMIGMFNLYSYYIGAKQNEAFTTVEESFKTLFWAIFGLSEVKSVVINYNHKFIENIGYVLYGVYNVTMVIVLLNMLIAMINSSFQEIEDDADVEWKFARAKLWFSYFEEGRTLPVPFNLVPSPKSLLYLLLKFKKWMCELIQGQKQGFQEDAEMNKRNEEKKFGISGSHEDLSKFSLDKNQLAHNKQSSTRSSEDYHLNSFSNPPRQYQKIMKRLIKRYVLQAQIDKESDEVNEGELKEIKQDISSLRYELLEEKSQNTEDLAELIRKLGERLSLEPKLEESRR
Chain of Short transient receptor potential channel 4 (Mus musculus) (Q9QUQ5 whole entry, looked up): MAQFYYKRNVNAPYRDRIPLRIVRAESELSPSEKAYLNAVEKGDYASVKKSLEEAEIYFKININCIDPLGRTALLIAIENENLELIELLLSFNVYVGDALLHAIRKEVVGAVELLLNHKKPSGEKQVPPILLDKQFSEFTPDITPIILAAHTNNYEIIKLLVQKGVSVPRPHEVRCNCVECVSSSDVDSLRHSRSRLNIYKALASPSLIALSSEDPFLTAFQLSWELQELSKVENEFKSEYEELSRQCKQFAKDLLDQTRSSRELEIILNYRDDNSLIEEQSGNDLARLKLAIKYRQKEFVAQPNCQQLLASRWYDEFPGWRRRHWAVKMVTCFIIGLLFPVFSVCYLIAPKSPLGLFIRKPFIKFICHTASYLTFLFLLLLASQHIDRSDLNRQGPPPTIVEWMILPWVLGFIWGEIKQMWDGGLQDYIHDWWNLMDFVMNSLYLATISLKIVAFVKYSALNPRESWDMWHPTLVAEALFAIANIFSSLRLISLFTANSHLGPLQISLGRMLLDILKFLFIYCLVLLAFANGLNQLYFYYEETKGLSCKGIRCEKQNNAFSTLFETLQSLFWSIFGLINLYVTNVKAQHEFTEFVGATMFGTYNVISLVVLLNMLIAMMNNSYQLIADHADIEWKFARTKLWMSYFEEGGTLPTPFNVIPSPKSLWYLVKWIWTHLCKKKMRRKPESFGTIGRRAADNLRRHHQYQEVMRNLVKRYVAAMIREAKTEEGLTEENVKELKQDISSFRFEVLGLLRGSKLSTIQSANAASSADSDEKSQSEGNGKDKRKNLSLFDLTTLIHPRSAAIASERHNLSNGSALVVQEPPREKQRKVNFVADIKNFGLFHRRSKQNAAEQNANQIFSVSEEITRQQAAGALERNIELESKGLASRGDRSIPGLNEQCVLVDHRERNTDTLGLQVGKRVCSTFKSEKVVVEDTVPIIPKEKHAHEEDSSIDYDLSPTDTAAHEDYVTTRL

## CN(C)CCOC(=O)C1(c2ccccc2)CCOCC1
[1]
  outcome: inactive
[2]
  outcome: inactive
[3]
  outcome: inactive
[4]
  potentiation: 8% (active)
[5]
  outcome: inactive
[6]
  outcome: inactive
[7]
  outcome: inactive
[8]
  outcome: inactive
[9]
  outcome: inactive
[10]
  outcome: inactive
[11]
  outcome: inactive
[12]
  outcome: inactive
[13]
  outcome: inactive
[14]
  outcome: inactive
[15]
  potentiation: 23.2% (active)
[16]
  outcome: inactive
[17]
  outcome: inactive

## CCNC(=S)N/N=C/c1cc(C)n(-c2ccc(Cl)cc2)c1C
[1]
  outcome: inactive
[2]
  outcome: inactive
[3]
  outcome: inactive
[4]
  potentiation: 19% (active)
[5]
  outcome: inactive
[6]
  outcome: inactive
[7]
  outcome: inactive
[8]
  outcome: inactive
[9]
  outcome: inactive
[10]
  outcome: inactive
[11]
  outcome: inactive
[12]
  outcome: inactive
[13]
  outcome: inactive
[14]
  outcome: inactive
[15]
  potentiation: 17.3% (active)
[16]
  outcome: inactive
[17]
  outcome: inactive

## CCN1CCN(c2nc(C)c3c(n2)CC(C)CC3=O)CC1 (stereo not given)
[1]
  outcome: inactive
[2]
  outcome: inactive
[3]
  outcome: inactive
[4]
  outcome: inactive
[5]
  outcome: inactive
[6]
  outcome: inactive
[7]
  outcome: inactive
[8]
  outcome: inactive
[9]
  outcome: inactive
[10]
  outcome: inactive
[11]
  outcome: inactive
[12]
  outcome: inactive
[13]
  outcome: inactive
[14]
  outcome: inactive
[15]
  potentiation: 8.12% (active)
[16]
  outcome: inactive
[17]
  outcome: inactive

## COC1=C(C)C(O)=C(C(=O)/C=C/c2ccccc2)C(=O)C1(C)C
[1]
  outcome: inactive
[2]
  outcome: inactive
[3]
  outcome: inactive
[4]
  outcome: inactive
[5]
  outcome: inactive
[6]
  outcome: inactive
[7]
  outcome: inactive
[8]
  outcome: inactive
[9]
  outcome: inactive
[10]
  outcome: inactive
[11]
  outcome: inactive
[12]
  outcome: inactive
[13]
  outcome: inactive
[14]
  outcome: inactive
[15]
  outcome: inactive
[16]
  outcome: inactive
[17]
  outcome: inactive

## CCCCCCc1cc2cc(-c3nnc(-c4ccccc4O)o3)c(=O)oc2cc1O
[1]
  outcome: inactive
[2]
  outcome: inactive
[3]
  outcome: inactive
[4]
  potentiation: 15% (active)
[5]
  outcome: inactive
[6]
  outcome: inactive
[7]
  outcome: inactive
[8]
  outcome: inactive
[9]
  outcome: inactive
[10]
  outcome: inactive
[11]
  outcome: inactive
[12]
  outcome: inactive
[13]
  outcome: inactive
[14]
  outcome: inactive
[15]
  potentiation: 35.3% (active)
[16]
  outcome: inactive
[17]
  activation: 1460% (active)

## Cc1cccn2c(=O)c3cc(C(=O)N(C)C)n(C)c3nc12
[1]
  outcome: inactive
[2]
  outcome: inactive
[3]
  outcome: inactive
[4]
  potentiation: 29% (active)
[5]
  outcome: inactive
[6]
  outcome: inactive
[7]
  outcome: inactive
[8]
  outcome: inactive
[9]
  outcome: inactive
[10]
  outcome: inactive
[11]
  outcome: inactive
[12]
  outcome: inactive
[13]
  outcome: inactive
[14]
  outcome: inactive
[15]
  potentiation: 37.3% (active)
[16]
  outcome: inactive
[17]
  outcome: inactive

## Cc1cc(C)c(C)c(OCCCOc2cccc3cccnc23)c1
[1]
  outcome: inactive
[2]
  outcome: inactive
[3]
  outcome: inactive
[4]
  outcome: inactive
[5]
  outcome: inactive
[6]
  outcome: inactive
[7]
  outcome: inactive
[8]
  outcome: inactive
[9]
  outcome: inactive
[10]
  outcome: inactive
[11]
  outcome: inactive
[12]
  outcome: inactive
[13]
  outcome: inactive
[14]
  outcome: inactive
[15]
  potentiation: 19% (active)
[16]
  outcome: inactive
[17]
  outcome: inactive

## O=c1[nH]ncc(N2CCN(Cc3ccccc3)CC2)c1Cl
[1]
  outcome: inactive
[2]
  outcome: inactive
[3]
  outcome: inactive
[4]
  outcome: inactive
[5]
  outcome: inactive
[6]
  outcome: inactive
[7]
  outcome: inactive
[8]
  outcome: inactive
[9]
  outcome: inactive
[10]
  outcome: inactive
[11]
  outcome: inactive
[12]
  outcome: inactive
[13]
  outcome: inactive
[14]
  outcome: inactive
[15]
  outcome: inactive
[16]
  outcome: inactive
[17]
  outcome: inactive

## O=C(Cc1cn(Cc2cccc(Cl)c2)c2ccccc12)N1CCCC1
[1]
  outcome: inactive
[2]
  outcome: inactive
[3]
  outcome: inactive
[4]
  potentiation: 10% (active)
[5]
  outcome: inactive
[6]
  outcome: inactive
[7]
  outcome: inactive
[8]
  outcome: inactive
[9]
  outcome: inactive
[10]
  outcome: inactive
[11]
  outcome: inactive
[12]
  outcome: inactive
[13]
  outcome: inactive
[14]
  outcome: inactive
[15]
  potentiation: 29.2% (active)
[16]
  outcome: inactive
[17]
  outcome: inactive

## Cc1sc(NC(=O)C2CCCCC2C(=O)O)c(C(N)=O)c1-c1ccc(C(C)(C)C)cc1 (stereo not given)
[1]
  outcome: inactive
[2]
  outcome: inactive
[3]
  outcome: inactive
[4]
  outcome: inactive
[5]
  inhibition: 95% (active)
[6]
  outcome: inactive
[7]
  outcome: inactive
[8]
  outcome: inactive
[9]
  outcome: inactive
[10]
  outcome: inactive
[11]
  outcome: inactive
[12]
  outcome: inactive
[13]
  outcome: inactive
[14]
  inhibition: 18.7% (active)
[15]
  outcome: inactive
[16]
  outcome: inactive
[17]
  outcome: inactive

## CC(=O)N1N=C(c2ccc(Br)cc2)OC1(C)CC(=O)Nc1ccccc1 (stereo not given)
[1]
  outcome: inactive
[2]
  outcome: inactive
[3]
  outcome: inactive
[4]
  outcome: inactive
[5]
  outcome: inactive
[6]
  outcome: inactive
[7]
  outcome: inactive
[8]
  outcome: inactive
[9]
  outcome: inactive
[10]
  outcome: inactive
[11]
  outcome: inactive
[12]
  outcome: inactive
[13]
  outcome: inactive
[14]
  outcome: inactive
[15]
  potentiation: 13.4% (active)
[16]
  outcome: inactive
[17]
  outcome: inactive

## Cc1ccc(/C=N/NC(=O)C2COc3ccccc3O2)s1 (stereo not given)
[1]
  outcome: inactive
[2]
  outcome: inactive
[3]
  outcome: inactive
[4]
  outcome: inactive
[5]
  outcome: inactive
[6]
  outcome: inactive
[7]
  outcome: inactive
[8]
  outcome: inactive
[9]
  outcome: inactive
[10]
  outcome: inactive
[11]
  outcome: inactive
[12]
  outcome: inactive
[13]
  outcome: inactive
[14]
  outcome: inactive
[15]
  potentiation: 22.2% (active)
[16]
  outcome: inactive
[17]
  outcome: inactive

## O=C(COC(=O)c1ccccn1)Nc1nc(-c2ccccc2)cs1
[1]
  outcome: inactive
[2]
  outcome: inactive
[3]
  outcome: inactive
[4]
  outcome: inactive
[5]
  outcome: inactive
[6]
  outcome: inactive
[7]
  outcome: inactive
[8]
  outcome: inactive
[9]
  outcome: inactive
[10]
  outcome: inactive
[11]
  outcome: inactive
[12]
  outcome: inactive
[13]
  outcome: inactive
[14]
  outcome: inactive
[15]
  outcome: inactive
[16]
  outcome: inactive
[17]
  outcome: inactive

## COc1ccc(CCN2C(=S)N(C)C(=O)C2CC(=O)Nc2ccc(F)cc2)cc1 (stereo not given)
[1]
  outcome: inactive
[2]
  outcome: inactive
[3]
  outcome: inactive
[4]
  outcome: inactive
[5]
  outcome: inactive
[6]
  outcome: inactive
[7]
  outcome: inactive
[8]
  outcome: inactive
[9]
  outcome: inactive
[10]
  outcome: inactive
[11]
  outcome: inactive
[12]
  outcome: inactive
[13]
  outcome: inactive
[14]
  outcome: inactive
[15]
  outcome: inactive
[16]
  outcome: inactive
[17]
  outcome: inactive

## COc1ccccc1CC(=O)N1CCN(S(=O)(=O)c2ccccc2)CC1
[1]
  outcome: inactive
[2]
  outcome: inactive
[3]
  outcome: inactive
[4]
  potentiation: 24% (active)
[5]
  outcome: inactive
[6]
  outcome: inactive
[7]
  outcome: inactive
[8]
  outcome: inactive
[9]
  outcome: inactive
[10]
  outcome: inactive
[11]
  outcome: inactive
[12]
  outcome: inactive
[13]
  outcome: inactive
[14]
  outcome: inactive
[15]
  potentiation: 44.4% (active)
[16]
  outcome: inactive
[17]
  outcome: inactive
